The results in this text go back to PubChem BioAssay AID1259422 (The Scripps Research Institute Molecular Screening Center, 2018).

The structures appear in SMILES notation. The campaign covered roughly 640,000 compounds. About 9,300 (1.5%) were called active. This is one part of a sample in which actives are shown more often than they occur. A number with no mark means an inactive call. Cut-off read from the data, not from the text of the source: active = inhibition above about 32%; inactive = the rest.

This assay in a line: TEAD-YAP interaction inhibition, primary screen, TEAD-YAP interaction inhibitor project, luminescence, HEK-TIYL cells (AID 1259422).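 Note: 0% = median of test compound wells and 100% = reference inhibitor wells.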 Conditions: TEAD-Gal4/YAP UAS-luciferase luminescence, at 9.12 µM, hits give high values.
Broadly, the inhibition is the drop in the measured response relative to a control, in per cent. As to `COc1ccc(Nc2c(-c3ccccc3O)nc3cnccn23)cc1`, the inhibition is -0.84%.
For the molecule `COc1cc(/C=C2/SC(N)=NC2=O)cc(OC)c1OC`, the inhibition is 6.04%.
The figure for `COc1ccc(Cn2c(SCC(=O)NCCc3ccc(OC)c(OC)c3)nc3ccsc3c2=O)cc1` is 11.1%; for `N#CC1=C(N)Oc2n[nH]c(-c3ccc(Cl)cc3)c2C1c1ccc2c(c1)OCO2` (stereo not drawn) it is 12.5%; for `Cc1ccc(-c2nc3ccccc3s2)cc1NC(=O)c1sc2ccccc2c1Cl` it is -13.1%.
Under `Cc1[nH]c2ccccc2c1CCNC(=O)/C(=C/c1ccccc1)NC(=O)c1cccc(Br)c1` stands 2.37%; under `O=C(Nc1cccc(NC(=O)c2ccc(-c3ccccc3[N+](=O)[O-])o2)c1)c1ccco1`, -5.61%.
For `CN(C)c1cc(F)cc(-c2ccnc(Nc3ccc(-n4cnc(N5CCOCC5)n4)cc3)n2)c1`, the inhibition is -6.66%.
The figure for `O=C(/C=C/c1ccccn1)c1ccc2c(c1)OCO2` is -21.2%; for `CS(=O)(=O)N(CC(=O)NCCC1=CCCCC1)c1ccc(OCc2ccccc2)cc1` it is 5.23%; for `c1ccc(-c2cc(NCCCn3ccnc3)nc(-c3ccccn3)n2)nc1` it is 54.3% (active).
Under `CC1=C(C(=O)OC(C)C)C(c2cccs2)C2=C(CC(c3ccco3)CC2=O)N1` (stereo not drawn) stands 60.2% (active); under `Cc1cc(NC(=O)c2cccn(OCc3ccc(F)cc3)c2=O)no1`, -2.96%.
The figure for `COc1ccc2nc(NC(=O)CSc3nnnn3-c3ccccc3)sc2c1` is 8.33%; for `Cn1nccc1C(=O)N1CCC[C@@H]2CN(C(=O)Cc3ccc(F)cc3)CC[C@H]21` it is 6.31%.
For the molecule `CCn1c(COc2ccccc2)nnc1Sc1ccc([N+](=O)[O-])cc1C=O`, the inhibition was 59.5% (active).
Turning to `OCC1CCCN1c1nc(NC2CC2)c2ncn(-c3ccccc3)c2n1` (stereo not drawn), the inhibition was -46.6%.
Turning to `Cc1ccc(N2C(=O)c3cccc4c(Br)c([N+](=O)[O-])cc(c34)C2=O)c(C)c1`, the inhibition is 6.15%.
`CCN(CC)CCCNCc1ccc(F)cc1Cl`: the inhibition was -3.24%.
Consider `CCN(CC)c1ccc2cc(-c3nc4ccc(Cl)cc4[nH]3)c(=O)oc2c1`, for which the inhibition is 25.2%.
Under `c1ccc2c(Nc3nc(NCCN4CCOCC4)c4ncn(-c5ccsc5)c4n3)nccc2c1` stands 19.8%; under `COc1ccc(C(=O)/C=C/Nc2cccc(C(C)O)c2)cc1` (stereo not drawn), -59.6%; under `Cc1ccc(Nc2nc(-c3ccc(Cl)cc3)cs2)cc1`, -86.7%.
The figure for `Cc1ccc(NC(=O)CCn2cccc2)c(C)c1` is -10.1%.
Under `CCN(CC)C(=O)C1CCCN(c2ncnc3c2c(-c2ccccc2)cn3-c2cccc(Cl)c2)C1` (stereo not drawn) stands -12.8%.
For the molecule `CCN(CC)C(=O)C1CCCN(c2nc(NC3CC3)c3ncn(-c4ccccc4)c3n2)C1` (stereo not drawn), the inhibition is 9.83%.
As to `Cc1ccc2nc(NCc3ccccc3)nc(-c3ccccc3)c2c1`, the inhibition was -0.32%.
On to `CCCn1c(-c2ccc(S(=O)(=O)N(C)C)cc2)csc1=Nc1ccccc1`, for which the inhibition was 35.3% (active).
On to `COc1ccccc1/C=N/NC(=O)c1cc(-c2ccc(C)o2)[nH]n1`, for which the inhibition was 4.17%.
Turning to `COc1ccc(-c2noc(CNC(=O)c3ccc(Br)cc3)n2)cc1`, the inhibition was -8.01%.
Under `COc1ccc(-c2nc3ncnc(NCCc4ccc(O)cc4)c3[nH]2)cn1` stands 58.2% (active).
The figure for `CCCCCCc1cc2cc(-c3cn4c(n3)sc3cc(Cl)ccc34)c(=O)oc2cc1O` is -3.76%; for `COc1cccc(OC)c1C(=O)Nc1ccc(C)cc1` it is -5.7%; for `Cc1cc2c(N(C)C3CCCCC3)ncnc2s1` it is -14.3%.
The figure for `CCOC(=O)CSC1=C(C#N)C(c2sccc2C)CC(=O)N1` (stereo not drawn) is 56.8% (active).
On to `CC(C)n1c(C2COc3ccccc3O2)nc2ncc(-c3ccncc3)cc21` (stereo not drawn), for which the inhibition was 33% (active).
Under `Cc1ccc2c(c1)-c1c(cnn1CC(=O)NCCCN1CCCCCC1)CO2` stands 4.66%; under `Brc1ccc2ncnc(NCc3cccnc3)c2c1`, 34.6% (active).
In the case of `Cn1c(/N=C/c2nc(-c3cccc4ccccc34)oc2O)nc2ccccc21`, the inhibition is -6.43%.
Turning to `Cn1c(SCC(=O)N2CCCCCC2)nnc1-c1ccncc1`, the inhibition is 5.85%.
Under `CN(Cc1cccnc1)C(=O)c1cc(COc2ccc3ncccc3c2)on1` stands 40.8% (active); under `CCOc1cc(/C=C2/N=C(c3ccc(Cl)cc3)OC2=O)ccc1OCc1ccc(Cl)cc1`, -7.55%.
On to `COc1ccc(-c2nc3ncnc(NCc4ccccc4)c3[nH]2)cn1`, for which the inhibition is 45% (active).
The figure for `CCOC(=O)c1sc2nc(C)nc(OCc3ccccc3C)c2c1C` is -7.17%.
The figure for `O=c1cc(Nc2ccc(Br)cc2)c2ccccc2o1` is 0.69%; for `CCOCCCn1c(SCc2cc(=O)n3ccccc3n2)nc2ccccc2c1=O` it is 0.02%; for `Cc1ccc(NC(=O)C2CC3CCCN3C23C(=O)Nc2ccccc23)cc1` (stereo not drawn) it is 11.1%.
As for `CC1=C(C(=O)OCc2ccccc2)C(c2ccc3c(c2)OCO3)C2=C(CC(c3cccs3)CC2=O)N1` (stereo not drawn), the inhibition is -4.32%.
The figure for `CCNS(=O)(=O)c1ccc(NC(=O)CCOCC)cc1` is 9.16%; for `N#Cc1ccc(C(=O)OCC(=O)Nc2ccc3c(c2)C(=O)c2ccccc2C3=O)cc1` it is -21.3%; for `COc1cccc(/C=C2\SC(=S)N(c3ccc(C(=O)O)c(O)c3)C2=O)c1OC` it is 47.1% (active).
For `O=C(NCc1ccccc1)c1csc(Nc2ccc(N3CCOCC3)cc2)n1`, the inhibition is 35% (active).
Take `CC(C)(C#N)OC(=O)Nc1cccc(Cl)c1`: the inhibition was -3.72%.
Under `CSc1cccc(NC(=O)c2ncn[nH]2)c1` stands 4.68%.
With `CN(C)c1ccc(/C=N/Nc2nc(-c3ccccc3)cs2)cc1`, the inhibition was -3.84%.
Under `O=C1c2ccccc2C(=O)N1c1cccc(Br)c1` stands -1.81%; under `CC1=C/C(=N\S(=O)(=O)c2ccccc2)C=C(Br)C1=O`, -6.31%; under `COc1cc(Nc2ccnc(Nc3ccncc3)n2)cc(OC)c1OC`, 3.91%.
